# PubChem BioAssay (NCI)
# About 79,000 compounds went through this panel and 15% of them were active in at least one assay; those are over-represented in the sample as a whole. Unmarked numbers belong to inactive results. Calls of active or inactive are those of the source. Cut-off read from the data, not from the text of the source: active = growth inhibition above about 70%; inactive = the rest.
# Assay: NCI Yeast Anticancer Drug Screen. Data for the cln2 rad14 strain (AID 165);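 note: 0% = growth equal to vehicle treated cultures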
# Settings: S. cerevisiae cln2 rad14 strain, at 50.0 µM, stronger effect = higher value
# In short: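 Strain: cln2 rad14 yeast, altered in cell cycle control and DNA damage repair. Read-out: growth inhibition vs vehicle.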
row,Structure (SMILES),growth inhibition
1,CC(=O)N(C)N=Nc1ccc(C(F)(F)F)cc1,-30.1%
2,O=c1oc2ccccc2cc1S(=O)(=O)c1ccc(Cl)cc1,-58%
3,CCc1c([N+](=O)[O-])cc(C(C)(C)C)c(OC)c1[N+](=O)[O-],-17.6%
4,O=C(NCCCCCCCCCCNC(=O)C12CC3CC(CC(C3)C1)C2)C12CC3CC(CC(C3)C1)C2,14.7%
5,O=C1C=CC(=NN=c2c3ccccc3oc3ccccc23)C=C1,-20.9%
6,COCC/C=C\CN(C(C)C)C(C)C,5.45%
7,Oc1ccc(-c2cc(-c3c(O)cc(O)cc3O)on2)cc1,-2.85%
8,COc1ccc(-c2cc(=O)c3ccc(O)cc3o2)c(OC)c1OC,6.65%
9,NC(=O)c1cc2ccccc2c2ccccc12,-33.3%
10,CC(=O)Nc1ccc2c(c1)Cc1cccc(O)c1-2,-29.9%
11,C/C(=N\NC(=S)NC(C)C)c1nc2ncccc2[nH]1,-28.8%
12,COc1cc(C2c3cc4c(cc3[C@@H](Nc3ccc(C#N)cc3)C3COC(=O)[C@H]23)OCO4)cc(OC)c1O (stereo not given in full),85.5% (active)
13,CCCCCCC(C)OC(C)=O (stereo not given),-20%
14,O=[N+]([O-])c1ccc(C=Nc2ccc3c(c2)Cc2ccccc2-3)cc1,-20.1%
15,CCOC(=O)c1cnc2c(ccc3ncccc32)c1OCC,17.2%
16,CC12CCCC3(CC(=O)C(C)(C)C3C(=O)C1)C2 (stereo not given),10.2%
17,NC(=S)NNC(=S)NC(=O)c1ccco1,14.3%
18,O=c1[nH]c(=O)n(C2OC(CO)C(O)C2O)cc1OCCCc1ccccc1 (stereo not given),31.2%
19,O=C(O)C(Cc1ccc2c(c1)CCC2)(Cc1ccc2c(c1)CCC2)C(=O)O,33.3%
20,O=C(Oc1ccc(OC(=O)c2ccc([N+](=O)[O-])cc2)cc1)c1ccccc1,26.4%

row,Structure (SMILES),growth inhibition
1,CCCc1nnnn1C12CC3CC(CC(C3)C1)C2,2.2%
2,CC1CCC(C(C)C)=C(C2CCCCC2)C1 (stereo not given),-7.05%
3,Cc1ccc2c(c1)CCCN2,21.6%
4,NC(=Nc1ccc([N+](=O)[O-])cc1)c1ccccc1,-11.9%
5,O=C(O)CNC(=O)c1cccc(Cl)c1,13.3%
6,OCCCCCOCc1ccccc1,42.8%
7,Nc1ccc(C(=O)Nc2ccccn2)cc1,-27.6%
8,c1ccc2c(c1)N=C(c1ccc3ccccc3c1)CC(c1cccc3ccccc13)S2 (stereo not given),33.1%
9,O=C1Cc2c(-c3ccccc3)cc(-c3ccccc3)nc2-c2ccccc2N1,25.7%
10,Nc1ccc(C(=O)NO)c(O)c1,-41.8%
11,CC(=O)OC1c2ccccc2C(=O)C1(OC(C)=O)c1ccccc1 (stereo not given),25.3%
12,COc1cccc2c1[C@H]1CO[C@H]3C4C[C@H](C(=O)O)C([C@@H](C2)N13)N4C (stereo not given in full),-12.1%
13,CC(=O)CC(=O)NC(C)(C)C,-13.2%
14,[O-][n+]1onc2c1CCC(=N\O)/C2=N/Nc1ccccc1,34.9%
15,CCOC(=O)NC(Nc1ccc([N+](=O)[O-])cc1)(C(F)(F)F)C(F)(F)F,32.1%
16,CC(=O)N(C(C)=O)c1cc2c3ccccc3ccc2c2ccccc12,15.1%
17,C=CCOc1ccccc1C,8.1%
18,COc1ccc(C(=O)NNC(=O)c2ccc3ccccc3c2)cc1,9.95%
19,CC(=O)Nc1ccc(F)cc1,4%
20,Nc1nnc2nc(C(C(=O)c3cccc(O)c3)c3nc4nnc(N)n4[nH]c3=O)c(=O)[nH]n12,4.7%

# Assay: NCI Yeast Anticancer Drug Screen. Data for the bub3 strain (AID 167)
# Settings: S. cerevisiae bub3 mutant strain, at 50.0 µM, stronger effect = higher value
# In short: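 Screening used yeast with an engineered genetic alteration affecting cell cycle control. Compound-exposed cultures were compared with vehicle cultures, and reduced growth was taken as inhibition.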
row,Structure (SMILES),growth inhibition
1,CC(=O)N(C)N=Nc1ccc(C(F)(F)F)cc1,-5.8%
2,O=c1oc2ccccc2cc1S(=O)(=O)c1ccc(Cl)cc1,-9.75%
3,CCc1c([N+](=O)[O-])cc(C(C)(C)C)c(OC)c1[N+](=O)[O-],20.2%
4,O=C(NCCCCCCCCCCNC(=O)C12CC3CC(CC(C3)C1)C2)C12CC3CC(CC(C3)C1)C2,-2.1%
5,O=C1C=CC(=NN=c2c3ccccc3oc3ccccc23)C=C1,12.7%
6,COCC/C=C\CN(C(C)C)C(C)C,3.5%
7,Oc1ccc(-c2cc(-c3c(O)cc(O)cc3O)on2)cc1,-7.45%
8,COc1ccc(-c2cc(=O)c3ccc(O)cc3o2)c(OC)c1OC,-2.65%
9,NC(=O)c1cc2ccccc2c2ccccc12,-1%
10,CC(=O)Nc1ccc2c(c1)Cc1cccc(O)c1-2,1.75%
11,C/C(=N\NC(=S)NC(C)C)c1nc2ncccc2[nH]1,17.5%
12,COc1cc(C2c3cc4c(cc3[C@@H](Nc3ccc(C#N)cc3)C3COC(=O)[C@H]23)OCO4)cc(OC)c1O (stereo not given in full),89% (active)
13,CCCCCCC(C)OC(C)=O (stereo not given),-3.5%
14,O=[N+]([O-])c1ccc(C=Nc2ccc3c(c2)Cc2ccccc2-3)cc1,-16.4%
15,CCOC(=O)c1cnc2c(ccc3ncccc32)c1OCC,10.8%
16,CC12CCCC3(CC(=O)C(C)(C)C3C(=O)C1)C2 (stereo not given),9.6%
17,NC(=S)NNC(=S)NC(=O)c1ccco1,22.1%
18,O=c1[nH]c(=O)n(C2OC(CO)C(O)C2O)cc1OCCCc1ccccc1 (stereo not given),-5.45%
19,O=C(O)C(Cc1ccc2c(c1)CCC2)(Cc1ccc2c(c1)CCC2)C(=O)O,22.8%
20,O=C(Oc1ccc(OC(=O)c2ccc([N+](=O)[O-])cc2)cc1)c1ccccc1,-3.05%

row,Structure (SMILES),growth inhibition
1,CCCc1nnnn1C12CC3CC(CC(C3)C1)C2,18.3%
2,CC1CCC(C(C)C)=C(C2CCCCC2)C1 (stereo not given),-9.8%
3,Cc1ccc2c(c1)CCCN2,9.8%
4,NC(=Nc1ccc([N+](=O)[O-])cc1)c1ccccc1,8.3%
5,O=C(O)CNC(=O)c1cccc(Cl)c1,16.9%
6,OCCCCCOCc1ccccc1,-8.65%
7,Nc1ccc(C(=O)Nc2ccccn2)cc1,3.1%
8,c1ccc2c(c1)N=C(c1ccc3ccccc3c1)CC(c1cccc3ccccc13)S2 (stereo not given),19.3%
9,O=C1Cc2c(-c3ccccc3)cc(-c3ccccc3)nc2-c2ccccc2N1,29.2%
10,Nc1ccc(C(=O)NO)c(O)c1,18.7%
11,CC(=O)OC1c2ccccc2C(=O)C1(OC(C)=O)c1ccccc1 (stereo not given),-10.9%
12,COc1cccc2c1[C@H]1CO[C@H]3C4C[C@H](C(=O)O)C([C@@H](C2)N13)N4C (stereo not given in full),-4.7%
13,CC(=O)CC(=O)NC(C)(C)C,2.85%
14,[O-][n+]1onc2c1CCC(=N\O)/C2=N/Nc1ccccc1,18.6%
15,CCOC(=O)NC(Nc1ccc([N+](=O)[O-])cc1)(C(F)(F)F)C(F)(F)F,42%
16,CC(=O)N(C(C)=O)c1cc2c3ccccc3ccc2c2ccccc12,32.8%
17,C=CCOc1ccccc1C,-21.7%
18,COc1ccc(C(=O)NNC(=O)c2ccc3ccccc3c2)cc1,5.5%
19,CC(=O)Nc1ccc(F)cc1,-19.5%
20,Nc1nnc2nc(C(C(=O)c3cccc(O)c3)c3nc4nnc(N)n4[nH]c3=O)c(=O)[nH]n12,1.2%
